Laboratory results reported in PMC4336329 (PLoS ONE, 2015).
The whole screen tested about 310,000 compounds, of which about 14,000 (4.5%) showed an effect of 50% or more. The effect is printed as a negative number. The sample holds strong results, similar compounds and a random draw of the others, so the mix is not that of the screen.

What follows are molecules tested against human ether-à-go-go-related gene (hERG) potassium channel (human, UniProt Q12809) (assay: primary screen, population patch clamp on CHO cells stably expressing hERG; higher = less effect of the substance).
Chain of human ether-à-go-go-related gene (hERG) potassium channel (Q12809 whole entry, looked up): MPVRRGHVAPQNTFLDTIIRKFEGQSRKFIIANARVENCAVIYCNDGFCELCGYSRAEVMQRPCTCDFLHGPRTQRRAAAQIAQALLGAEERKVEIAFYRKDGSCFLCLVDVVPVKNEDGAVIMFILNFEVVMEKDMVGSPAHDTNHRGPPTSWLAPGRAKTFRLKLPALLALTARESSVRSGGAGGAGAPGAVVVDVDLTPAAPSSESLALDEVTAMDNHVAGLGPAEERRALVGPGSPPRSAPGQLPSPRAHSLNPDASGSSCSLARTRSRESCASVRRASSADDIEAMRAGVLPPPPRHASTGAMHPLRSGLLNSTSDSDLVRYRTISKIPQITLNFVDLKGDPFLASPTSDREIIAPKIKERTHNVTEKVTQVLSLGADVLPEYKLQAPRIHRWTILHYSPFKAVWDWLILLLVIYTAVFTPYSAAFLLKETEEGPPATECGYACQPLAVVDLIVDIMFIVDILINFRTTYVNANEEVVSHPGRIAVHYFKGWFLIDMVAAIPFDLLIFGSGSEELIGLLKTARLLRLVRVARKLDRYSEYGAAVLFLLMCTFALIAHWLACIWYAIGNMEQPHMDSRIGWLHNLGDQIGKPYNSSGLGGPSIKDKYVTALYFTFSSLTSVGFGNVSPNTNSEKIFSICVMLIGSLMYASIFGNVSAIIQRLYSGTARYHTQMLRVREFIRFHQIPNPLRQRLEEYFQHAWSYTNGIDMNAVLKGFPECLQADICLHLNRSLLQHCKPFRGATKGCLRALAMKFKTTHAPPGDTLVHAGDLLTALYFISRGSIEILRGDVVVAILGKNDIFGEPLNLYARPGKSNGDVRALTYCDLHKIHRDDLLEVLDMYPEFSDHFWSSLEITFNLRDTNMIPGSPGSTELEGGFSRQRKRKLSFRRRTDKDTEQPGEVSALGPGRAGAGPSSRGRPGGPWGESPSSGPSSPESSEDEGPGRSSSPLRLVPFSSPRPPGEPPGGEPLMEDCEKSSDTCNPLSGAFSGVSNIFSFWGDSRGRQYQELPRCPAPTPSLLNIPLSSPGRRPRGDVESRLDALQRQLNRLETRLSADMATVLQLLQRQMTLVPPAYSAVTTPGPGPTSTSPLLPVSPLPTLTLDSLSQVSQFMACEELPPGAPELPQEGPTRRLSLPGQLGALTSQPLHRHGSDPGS
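Note: peak tail current of the secondary pulse compared with the same well before compound.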

Row | SMILES | hERG current change (%, negative = inhibition) at 10uM [%]
1 | CCOC(=O)c1ccc(-n2c(CN3CCC(C(N)=O)CC3)nc3ccc([N+](=O)[O-])cc3c2=O)cc1 | -27.3
2 | Cc1ccc2nc(N(CCN(C)C)C(=O)/C=C/c3cccs3)sc2c1.Cl | -40.3
3 | O=C1N(c2ccc(Cl)c(Cl)c2)CN(Cc2ccccc2)CN1n1cnnc1 | -25.9
4 | COc1ccc([C@H]2CC(=O)C=C(c3cccc(OC)c3)C2)cc1 | -82.1
5 | Cc1ccc(C(CNS(=O)(=O)c2ccc(F)cc2C)N2CCN(C)CC2)cc1 (centres unmarked) | -57
6 | COc1ccc(NC(=O)C23CC4CC(C2)CC(n2cnc(Br)n2)(C4)C3)cc1OC | -2.41
7 | c1ccc(-c2cnc(-c3ccccn3)nn2)cc1 | 18.6
8 | CC(=O)N1c2ccc(S(=O)(=O)N(C)c3cc(C)ccc3C)cc2CC1C (centres unmarked) | -8.67
9 | CCCn1c(=N)n(CCOc2ccc(OC)cc2)c2ccccc21 | -59.5
10 | CC(NC(=O)COC(=O)c1ccc(N(C)C)cc1)c1ccccc1 (centres unmarked) | 3.44
11 | CC(C)OCC(O)CN1CCNCC1.Cl (centres unmarked) | 11.6
12 | O=C(c1ccc(Cl)cc1)c1cc(-c2ccccn2)c(N2CCOCC2)s1 | -54.9
13 | Br.COc1ccc(-c2csc(CCN3N=C(C)CC3=O)n2)cc1 | 12.7
14 | CCOc1cc(-c2ccc(N)c(OCC)c2)ccc1N | -10.2
15 | C#CCNC(=O)C1=C[C@H](c2coc3ccccc3c2=O)[C@@H](CCCO)[C@H](OCC)O1 | -23.3
16 | COC(=O)C1C(O)=C(C=Nc2ccc3ccccc3c2)C(=O)CC1(C)C (centres unmarked) | -8.23
17 | O=C(CO/N=C/c1ccccc1OC(F)F)NCc1ccco1 | -5.06
18 | CC(C)(C)c1ccc(Cn2c(=N)n(CC(O)c3ccco3)c3ccccc32)cc1.Cl (centres unmarked) | -71.9
19 | Cc1ccc(C2=NNC(C(O)C(O)C(O)CO)S2)cc1 (centres unmarked) | 11.6
20 | Cc1ccccc1Nc1ncnc2c1cnn2Cc1ccccc1 | -10.8
21 | CCO[C@H]1OC(C(=O)O)=C[C@@H](C(C)(C)C)[C@@H]1CCCO | 7.12
22 | CCCNC(=O)C1CCN(c2cc(-c3ccccc3)nc3ncnn23)CC1 | -75.8

Row | SMILES | hERG current change (%, negative = inhibition) at 10uM [%]
23 | Cc1ccccc1-n1c(-c2ccc(Br)o2)n[nH]c1=S | 13.5
24 | [Cl-].c1ccc(-c2c[nH]c3[n+]2CCCCC3)cc1 | -2.27
25 | CCn1c(SCC(=O)Nc2cc(C)on2)nnc1-c1ccc(S(=O)(=O)N2CCCC2)cc1 | -1.7
26 | COC(=O)c1c(N(S(C)(=O)=O)S(C)(=O)=O)sc2c1CCN(c1ncc(C(F)(F)F)cc1Cl)C2 | 13
27 | COc1cc(C(=O)OC(C)C(=O)NC(=O)NC2CCCCC2)ccc1OC(F)F (centres unmarked) | -51.2
28 | COc1ccc(CCNC(=O)c2cc(S(=O)(=O)N(C)C)ccc2N2CCCC2)cc1OC | 5.99
29 | CCc1ccc2nc(N3CCC(C(=O)N4CCC5(CC4)OCCO5)CC3)sc2c1 | -42.5
30 | CN(C(=S)NC(=O)C1(C)CC1(Cl)Cl)c1ccccc1 (centres unmarked) | 16.7
31 | Cc1cc(C)cc(C(=O)N2CCN=C2SCc2ccc([N+](=O)[O-])cc2)c1 | -23.5
32 | Cc1ccc(-c2c3c(=O)n(C)c(=O)n(C)c3cn2N2CCOCC2)cc1 | -40
33 | CCn1c(SCC(=O)N2CCCCC2)nc2c1c(=O)n(C)c(=O)n2C | 14.3
34 | CNC(=S)N/N=C/c1cn(CCOc2cccc(OC)c2)c2ccccc12 | 3.42
35 | COC(=O)C1=C(c2ccc(OC(F)(F)F)cc2)C[C@@H]2CC[C@H]1N2C(=O)N1CCCCC1 | -56.3
36 | Cc1ccc(C(=O)NCC(=O)O)o1 | -5.14
37 | Cc1cccc(C(=O)Nc2cccc(C(=O)Nc3cc(C)ccn3)c2)c1 | 7.29
38 | S=c1nc(NCCc2ccccc2Cl)c2ccccc2[nH]1 | 20
39 | O=C(NCC1CCCO1)c1cnn2c1NC(c1ccccc1)CC2C(F)(F)F (centres unmarked) | 1.68
40 | Br.CC(=O)Nc1ccc(-c2csc(N/N=C\c3ccncc3)n2)cc1 | 4.43
41 | Oc1ccc(N=Nc2cccc(C(F)(F)F)c2)cc1C=Nc1ccc(N2CCOCC2)cc1 | 15.6
42 | CCOC(=O)c1ccc2c(c1)n(CC)c(C)[n+]2CC.[I-] | 23.7
43 | COc1ccc(N2CCN(C(=O)CSc3ncccc3-c3nc4ccccc4[nH]3)CC2)cc1 | -53.4
44 | NC(=O)CSc1nnc(-c2ccncc2)n1-c1ccc(Cl)cc1 | -21.5

Row | SMILES | hERG current change (%, negative = inhibition) at 10uM [%]
45 | CCn1c(N2CCN(CC(=O)Nc3cccc(C)c3C)CC2)nc2ccccc21 | -63.6
46 | O=C(CNC(=O)c1ccccc1F)OCc1csc(-c2ccccc2)n1 | 14.6
47 | COC(=O)C(Cc1ccccc1)NC(=O)c1cccc(S(=O)(=O)N(C)C)c1 (centres unmarked) | 2.5
48 | Cc1oc2nc(SCCCC(=O)NCCCO)nc(N)c2c1C | 9.44
49 | CCOc1ccc(C(=O)N[C@H](C(=O)O)C(C)C)cc1 | 7.22
50 | CCOC(=O)C(Cc1c(F)cccc1F)(NC(C)=O)C(=O)OCC | 8.41
51 | O=C(COc1ccccc1)Nc1nonc1NC(=O)COc1ccccc1 | -12.8
52 | O=C(CCC(=O)N1CCN(c2ccc(O)cc2)CC1)c1ccc(Br)cc1 | -44.4
53 | CCCNC(=O)c1cc2cc([N+](=O)[O-])ccc2s1 | -9.82
54 | CCOc1ccc(S(=O)(=O)N(C)c2ccc(OCC(=O)Nc3nccs3)cc2)cc1 | 10.1
55 | COc1ccc(C(=O)NCCCNC(=O)c2ccccn2)cc1 | 10.8
56 | CSc1ncc(Cl)c(C(=O)Nc2cc(C)ccc2C)n1 | 16.1
57 | CCC(c1nnnn1Cc1cccs1)N1CCN(C(=O)c2ccco2)CC1 (centres unmarked) | -36.5
58 | CC(=O)Oc1c(Cl)c(N2CCOCC2)c(OC(C)=O)c2ccccc12 | -25.2
59 | CCc1cc(=O)oc2cc(C)cc(OC(C)C(=O)NCCN3CCOCC3)c12 (centres unmarked) | 4.16
60 | C/C(=N\OCC(=O)Nc1ccccc1C(C)(C)C)c1ccc2c(c1)OCCO2 | -10.9
61 | COc1ccc(Cn2c(=O)[nH]c3cc(C(=O)N4CCN(c5ccccc5)CC4)ccc3c2=O)cc1 | 9.23
62 | CC(C)(C)c1ccc(C(CC(=O)O)NC(=O)C23CC4CC(CC(C4)C2)C3)cc1 (centres unmarked) | 17.7
63 | CCN(CCCNS(=O)(=O)c1cc(-c2cc(C)no2)ccc1C)Cc1ccccc1 | -61.3
64 | Cc1cc(C(=O)NC2CCCN(Cc3ccc(Cl)cc3)C2)c(C)o1 (centres unmarked) | -11.9
65 | CN(C)CCCn1c2c(c(SCC(=O)Nc3ccc4c(c3)OCO4)nc1=O)CCCC2 | -39.7
66 | COc1cc(CN2CCC(C(=O)NCC(C)(C)CN(C)C)CC2)ccc1OCc1ccccc1.O=C(O)C(=O)O | 13.6

Row | SMILES | hERG current change (%, negative = inhibition) at 10uM [%]
67 | COc1ccc(C(=O)Nc2ccnn2C2CCN(Cc3cn(C)nc3C)CC2)cc1 | 17.1
68 | O=C(NCCc1ccc(Cl)cc1)C1=CC=CN2CCS(=O)(=O)N=C12 | -9.31
69 | COc1ccc(/C(N)=N/OC(=O)c2ccc([N+](=O)[O-])c(C)c2)cc1OC | -16.5
70 | CCn1c(NCc2ccco2)nc2ccccc21 | 2.38
71 | COc1ccc(OCC(=O)N2CCN(C(=O)c3cccc(F)c3)CC2)cc1 | -7.41
72 | O=C(NCc1ccco1)/C(=C/c1ccco1)NC(=O)c1ccccc1 | 4.34
73 | CN(C)S(=O)(=O)c1ccc(C(=O)OCC(=O)NCc2ccco2)cc1 | 11.6
74 | COc1ccc(C(CNC(=O)c2cc3ccccc3cc2OC)N2CCCC2)cc1 (centres unmarked) | -67.5
75 | COc1ccccc1NC(=O)N(Cc1cc2cc(OC)c(OC)cc2[nH]c1=O)CC1CCCO1 (centres unmarked) | -9.13
76 | Cc1cc(N=NC(=O)c2ccccc2)ccc1O | 4.74
77 | Cc1cc(NC(=O)CCN2CCC(C)CC2)ccc1Br.Cl | -57.6
78 | O=C(O)C(=O)O.c1ccc(CCNC2CCCCCC2)cc1 | -4.67
79 | Cc1ccc(Nc2nc(Oc3ccc(OCc4ccccc4)nn3)nc(N3CCOCC3)n2)cc1 | 3.53
80 | CN(CCOc1ccccc1)C(=O)C1CCC(=O)N(CCN2CCOCC2)C1 (centres unmarked) | 16.5
81 | Cc1cc(NN)nc(NS(=O)(=O)c2ccccc2)n1 | 25.7
82 | COc1cc(OC)c(C2N(c3ccccn3)C(=O)C3CCCN32)cc1OC (centres unmarked) | 13.8
83 | COc1cccc(CN2CCCC(C(=O)c3ccccc3SC)C2)c1O (centres unmarked) | -77.5
84 | O=[N+]([O-])c1cccc2c(N3CCOCC3)ccnc12 | -17.6
85 | CC(=O)N1CCN=C1SCc1ccccc1F | 12.6
86 | CC1CC(C)CN(CCCSc2ccccc2)C1.O=C(O)C(=O)O (centres unmarked) | -64.3
